This assay concerns the target Fibroblast growth factor 10 (Homo sapiens) (UniProt O15520). Briefly: FGF10 binders on small-molecule microarrays, primary screen, biochemical, small-molecule microarray, 635 nm fluorescence (AID 1102). The note with it: FGF10 binding, fluorescence 635 nm, higher = more signal.
Sequence of Fibroblast growth factor 10 (Homo sapiens) (O15520 whole entry, looked up): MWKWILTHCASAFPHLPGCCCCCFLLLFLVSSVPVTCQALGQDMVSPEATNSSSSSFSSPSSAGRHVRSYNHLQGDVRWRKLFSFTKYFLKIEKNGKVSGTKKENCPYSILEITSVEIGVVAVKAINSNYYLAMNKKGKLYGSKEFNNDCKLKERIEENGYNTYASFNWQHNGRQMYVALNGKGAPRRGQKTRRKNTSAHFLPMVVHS
With `O=C1CCCC(C2=CCCCC2=O)C1` (stereo not given), the composite z-score was found to be 0.466.
The result for `Cn1c(=O)n2n(c1=O)[C@H]1[C@H](O)[C@@H]3O[C@@H]3C(=NOCc3ccccc3)[C@H]1CC2` reads -0.414; that for `CO[C@H](C1CCCCC1)[C@H](C)C=CCC(=O)OCCCc1ccccc1`, 0.227; that for `COC(=O)[C@H](C)NC(=O)CCC1CC(OC(=O)NCc2ccc3c(c2)OCO3)CC2(CCCC(COC(=O)NCC(c3ccccc3)c3ccccc3)O2)O1` (stereo not given in full), 1.33.
`O=c1n(-c2ccccc2)c(=O)n2n1CC[C@@H]1C(=NOCc3ccccc3)[C@H]3O[C@H]3[C@@H](O)[C@@H]12` yielded a composite z-score of 0.334.
As for `COC(=O)[C@H]1[C@@H](O)[C@@]2(O)c3ccccc3O[C@@]2(c2ccccc2)[C@@H]1c1ccccc1`, the figure is 0.0746; as for `COC(=O)CC=C[C@@H](C)[C@@H](C=NOC(C)CN1CCCc2nc(C)c(C)cc21)OC` (stereo not given in full), 0.407.
On to `COC(=O)[C@H](C)NC(=O)CCC1CC(OC(=O)NCCc2ccc(F)cc2)CC2(CCCC(COC(=O)NCc3cccc(C(F)(F)F)c3)O2)O1` (stereo not given in full), for which the composite z-score worked out at 0.951.
As for `Cc1ccc(S(=O)(=O)N[C@H]2COC(=O)CC=C[C@H](C)[C@@H](NS(=O)(=O)c3ccc(C)cc3)COC(=O)CC=C[C@@H]2C)cc1`, the figure is 0.925; as for `CON=C1[C@H]2CCn3c(=O)n(-c4ccccc4)c(=O)n3[C@H]2[C@H](O)[C@@H]2O[C@H]12`, 0.556.
The result for `C#CCCCON=C1C[C@@H](O)[C@@H](O)[C@@H]2[C@@H]3C(=O)N(C(C)(C)C)C(=O)[C@@H]3CC[C@@H]12` reads -0.624; that for `CO[C@H]1COC(=O)CC=C[C@@H](C)[C@H](NS(=O)(=O)c2ccc(C)cc2)COC(=O)CCC[C@@H]1C`, 0.366; that for `COc1ccc(COC(=O)NN=C2C[C@@H](O)[C@@H](O)[C@@H]3[C@@H]4C(=O)N(c5ccc(F)cc5F)C(=O)[C@@H]4CC[C@H]23)cc1`, 0.0785.
The result for `COc1ccc(O[C@H]2C=C[C@@H](c3ccccc3)O[C@@H]2COC(=O)CCC(C)=NOC[C@@H](O)[C@H]2O[C@@H]3OC(C)(C)O[C@@H]3[C@H]2O)cc1` reads 0.766; that for `CO[C@H]1COC(=O)CC=C[C@H](C)[C@@H](OC)COC(=O)[C@H](C)COC(=O)CC=C[C@@H]1C`, 0.0773.
`CCOC(=O)C1=NO[C@]2(C=C(Br)C3(OCCCO3)[C@H]3O[C@H]32)C1` displayed a composite z-score of 0.18.
As for `Cc1cc2c(nc1C)CCCCN2CC(C)ON=C1[C@H]2CCn3c(=O)n(-c4ccccc4)c(=O)n3[C@H]2[C@H](O)[C@@H]2O[C@H]12` (stereo not given in full), the figure is 1.11; as for `COc1ccc(O[C@H]2C=C[C@@H](c3ccccc3)O[C@@H]2COC(=O)CCC(C)=NO[C@@H]2O[C@H](COC(C)=O)[C@@H](OC(C)=O)[C@H](OC(C)=O)[C@H]2OC(C)=O)cc1`, 0.799.
As to `Cc1cc2c(c(=O)o1)[C@@H](O)[C@H]1O[C@H]1C2=O`, the composite z-score was 0.436.
As for `CCOC(=O)CCN1C(=O)[C@H]2[C@H]3[C@H](O)[C@H](O)CC(=NNC(=O)OCc4ccccc4)[C@@H]3CC[C@H]2C1=O`, the figure is 0.709; as for `O=C1[C@H]2[C@H]3[C@H](O)[C@H](O)CC(=NOC[C@@H](O)COCc4ccco4)[C@@H]3CC[C@H]2C(=O)N1C[C@@H]1CCCO1`, 0.204; as for `CC(C)CON=C1C[C@@H](O)[C@@H](O)[C@@H]2[C@@H]3C(=O)N(C[C@@H]4CCCO4)C(=O)[C@@H]3CC[C@@H]12`, -0.231.
As for `CON=Cc1ccc(C(=O)N2[C@H](c3ccc(C)cc3)[C@@H](C)CC[C@H]2C(=O)OC)cc1`, the figure is 0.52; as for `C[C@@H](c1ccccc1)N1C(=O)[C@H]2[C@H]3[C@H](O)[C@H](O)CC(=O)[C@H]3CC[C@H]2C1=O`, 0.526; as for `CC(C)CON=C1C[C@@H](O)[C@@H](O)[C@@H]2[C@@H]3C(=O)N(Cc4ccc5c(c4)OCO5)C(=O)[C@@H]3CC[C@H]12`, 1.14.
As for `CCN1C(=O)[C@H]2[C@H]3[C@H](O)[C@H](O)CC(=NOCC(C)C)[C@@H]3CC[C@H]2C1=O`, the figure is 0.546; as for `CC(C)=NO[C@H](C)c1cn([C@H](CO)Cc2ccccc2)nn1`, 0.443.
Consider `CCCNC(=O)OC[C@H]1O[C@H](c2ccccc2)C=C[C@@H]1Oc1ccc(OC)cc1`, for which the composite z-score was found to be 0.0708.
Take `C[C@@H]1CC[C@H]2C(=O)O[C@@H](Cc3ccccc3)CN2[C@H]1c1ccc(Br)cc1`: the composite z-score worked out at 0.383.
With `COc1ccc(O[C@H]2C=C[C@@H](c3ccccc3)O[C@@H]2CON=C(C)CCC(=O)OC[C@H]2O[C@H](c3ccccc3)C=C[C@@H]2Oc2ccc(OC)cc2)cc1`, the composite z-score is -1.19.

These data come from PubChem BioAssay.
